Drawing on PubChem BioAssay (EPA / NIEHS), this text covers outcome and AC50 for 40 compounds.

Inconclusive results are not listed. The source made the active and inactive calls. Rule for the calls: active = hit-call score of the fitted dose curve at least 0.9, where 1 is the maximum; inconclusive = response in the unintended direction; inactive = score below 0.9.

Chain of Estrogen receptor beta (Homo sapiens) (Q92731 whole entry, looked up, the tested form may be a part): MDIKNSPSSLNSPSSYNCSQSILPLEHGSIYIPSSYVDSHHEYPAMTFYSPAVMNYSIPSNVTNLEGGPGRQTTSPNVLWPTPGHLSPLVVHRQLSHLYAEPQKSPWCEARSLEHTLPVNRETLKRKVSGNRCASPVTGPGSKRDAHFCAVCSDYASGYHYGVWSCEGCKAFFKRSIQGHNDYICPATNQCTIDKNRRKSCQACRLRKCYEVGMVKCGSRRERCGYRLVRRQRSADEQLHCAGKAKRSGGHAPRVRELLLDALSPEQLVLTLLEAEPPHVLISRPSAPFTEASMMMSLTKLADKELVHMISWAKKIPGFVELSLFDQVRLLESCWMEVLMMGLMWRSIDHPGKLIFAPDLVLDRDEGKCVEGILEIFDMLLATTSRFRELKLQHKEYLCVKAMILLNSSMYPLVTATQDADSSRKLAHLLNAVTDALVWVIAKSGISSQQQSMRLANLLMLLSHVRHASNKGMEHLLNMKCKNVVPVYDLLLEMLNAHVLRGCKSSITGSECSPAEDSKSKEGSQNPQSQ

For the experiment, the target named is Estrogen receptor beta (Homo sapiens) (UniProt Q92731). Put plainly: OT_ER_ERbERb_0480: Odyssey Thera (OT) 8-hour HEK293T Protein-Complementation Assay for Estrogen Receptor-beta/-beta Homodimer (AID 2283357). Here is the method:
OT_ER_ERbERb_0480 is a cell-based assay that uses HEK293T, a human kidney cell line, with measurements taken at 8 hours after chemical dosing in a 384-well plate.OT_ER_ERbERb_0480 is one of one assay component(s) measured or calculated from the OT_ER_ERbERb_0480 assay. It is designed to make measurements of protein fragment complementation, a form of binding reporter, as detected with fluorescence intensity signals by Protein-fragment Complementation technology.Data from the assay component OT_ER_ERbERb_0480 was analyzed into 1 assay endpoint. This assay endpoint, OT_ER_ERbERb_0480, was analyzed in the positive analysis fitting direction relative to DMSO as the negative control and baseline of activity. Using a type of binding reporter, measures of receptor for gain-of-signal activity can be used to understand the binding at the pathway-level as they relate to the gene ESR2. Furthermore, this assay endpoint can be referred to as a primary readout, because the performed assay has only produced 1 assay endpoint. To generalize the intended target to other relatable targets, this assay endpoint is annotated to the nuclear receptor intended target family, where the subfamily is steroidal.
Protein-fragment complementation assay, or PCA, is a method for the identification and quantification of protein-protein interactions. In the PCA, the proteins of interest ("bait" and "prey") are each covalently linked to fragments of a third protein (e.g. DHFR, which acts as a "reporter"). Interaction between the bait and the prey proteins brings the fragments of the reporter protein in close proximity to allow them to form a functional reporter protein whose activity can be measured. The OT ER beta / ER beta assay is a homodimer PCA of the ligand binding domain (LBD; amino acids 310-547) of human ER beta stably expressed in HEK293T cells. […] Cells are fixed in 4 percent formaldehyde and stained with Draq5 (BioStatus) to identify cells prior to signal detection. Fluorescent signal in the basal state of the assay is very low and is primarily punctuate and cytoplasmic. Modulation of this assay is quantified as an increase in mean fluorescence intensity in the nucleus (for agonists) or in the nucleus and cytoplasm (antagonists) relative to vehicle controls, and can be quantified on a high content imaging device or a laser scanning cytometer. The latter instrument is favored for this assay because of the rapid mode of data acquisition, the ability to acquire data from the entire cell population in a well (as opposed to a fraction of the well on the high content devices) and the larger dynamic range typically achieved with this instrument. To assess sensitivity of the ER beta/ER beta LBD assay to ligand, cells were treated with the ER agonist 17- beta-estradiol (E2) in 10-point concentration- response format for 8 hours and monitored response on a laser scanning plate cytometer (Acumen eX3; TTP Lab Tech).
For `CCCC(=O)OC(C)(C)Cc1ccccc1`, the compound was classed as inactive.

With `C[C@H]1O[C@@H](O[C@H]2[C@@H](O)C[C@H](O[C@H]3[C@@H](O)C[C@H](O[C@H]4CC[C@@]5(C)[C@H](CC[C@@H]6[C@@H]5C[C@@H](O)[C@]5(C)[C@@H](C7=CC(=O)OC7)CC[C@]65O)C4)O[C@@H]3C)O[C@@H]2C)C[C@H](O)[C@@H]1O`, the result was inactive.

Regarding `C=C(C)C(=O)OCCOC1CC2CC1C1C=CCC21` (stereo not given), the compound was classed as inactive.

For the compound `CCc1cc(Cc2cc(CC)cc(C(C)(C)C)c2O)c(O)c(C(C)(C)C)c1`, the call was inactive.

With `C#CC(C)(O)CC(C)C` (stereo not given), the compound was classed as inactive.

As to `OCc1cccc(Oc2ccccc2)c1`, the concentration at half-maximal activity (AC50) was 47.7 µM (active).

For the compound `ON=C1CCCCC1`, the outcome was inactive.

In the case of `CCC1(C)NC(=O)NC1=O` (stereo not given), the compound was classed as inactive.

As to `O=C(CC(=O)c1ccccc1)c1ccccc1`, the outcome was inactive.

Consider `Clc1ccc(C(c2ccccc2Cl)C(Cl)Cl)cc1` (stereo not given), for which the concentration at half-maximal activity (AC50) was 3.87 µM (active).

For the compound `OC[C@H]1O[C@@H]2O[C@H]3[C@H](O)[C@@H](O)[C@@H](O[C@H]4[C@H](O)[C@@H](O)[C@@H](O[C@H]5[C@H](O)[C@@H](O)[C@@H](O[C@H]6[C@H](O)[C@@H](O)[C@@H](O[C@H]7[C@H](O)[C@@H](O)[C@@H](O[C@H]8[C@H](O)[C@@H](O)[C@@H](O[C@H]9[C@H](O)[C@@H](O)[C@@H](O[C@H]1[C@H](O)[C@H]2O)O[C@@H]9CO)O[C@@H]8CO)O[C@@H]7CO)O[C@@H]6CO)O[C@@H]5CO)O[C@@H]4CO)O[C@@H]3CO`, the call was inactive.

On to `O=[N+]([O-])c1ccc(O)cc1C(F)(F)F`, for which the AC50 was 64.6 µM (active).

Regarding `c1ccc(Oc2ccccc2)cc1`, the call was inactive.

Consider `CCC(=O)O[C@@H]1C[C@H]2CC[C@]1(C)C2(C)C`, for which the result was inactive.

Take `CCCCCCCCN1CCCC1=O`: the outcome was inactive.

Regarding `CC1CC(O)CC(C)(C)C1` (stereo not given), the call was inactive.

Take `CCOC(=O)[C@@H](C)Oc1ccc(Oc2nc3ccc(Cl)cc3o2)cc1`: the compound was called inactive.

`CCOc1ccccc1O`: the result was inactive.

On to `CCCCCCC(C)(C)S`, for which the call was inactive.

Turning to `[O-]n1ccccc1=S.[O-]n1ccccc1=S.[Zn+2]`, the compound was classed as inactive.

`C=Cc1ccc(C)cc1`: the compound was classed as inactive.

For `O=Cc1ccccc1S(=O)(=O)O`, the outcome was inactive.

As for `O=P(O)(O)O`, the compound was called inactive.

`CSCCC=O`: the compound was called inactive.

For `C=C[Si]1(C)O[Si](C)(C=C)O[Si](C)(C=C)O[Si](C)(C=C)O1` (stereo not given), the AC50 was 23.8 µM (active).

On to `COC(=O)c1ccc(C)cc1C1=NC(C)(C(C)C)C(=O)N1` (stereo not given) (tested in a mixture with another compound), for which the call was inactive.

On to `BrCc1cccc(Oc2ccccc2)c1`, for which the AC50 is 60.7 µM (active).

Turning to `C=CC(=O)OCCCC`, the outcome was inactive.

In the case of `C=CC(C)(O)CCC=C(C)C` (stereo not given), the compound was called inactive.

Consider `CC(C)c1ccccc1O`, for which the call was inactive.

With `CN1CCOCC1`, the call was inactive.

For the compound `CCOC(=O)c1ccc(N)cc1`, the result was inactive.

For `Nc1ccccc1[N+](=O)[O-]`, the compound was called inactive.

Consider `COS(=O)(=O)O`, for which the call was inactive.

With `CCCCCCCCC=CCCCCCCCC1=NCCN1CCO`, the compound was classed as inactive.

As to `Nc1ccc(N)c2c1C(=O)c1ccccc1C2=O`, the result was inactive.

For the compound `CCc1ccc(O)cc1`, the call was inactive.

For the compound `Cc1cc(S(=O)(=O)O)ccc1N=Nc1c(O)ccc2ccccc12`, the compound was classed as inactive.

For `CC(C)CCCCCCCCCCCCCCC(=O)O`, the outcome was inactive.

With `CCCCCCCCCC(=O)OC`, the compound was called inactive.
